# Assay results as given in the supplement of paper PMC8728848.
# This is one part of a sample in which the strongest signals are shown more often than they occur.
# B1: MCL (Mus musculus), Q9Z2H6 (protein)
# chain: MWLEESQMKSKGTRHPQLIPCVFAVVSISFLSACFISTCLVTHHYFLRWTRGSVVKLSDYHTRVTCIREEPQPGATGGTWTCCPVSWRAFQSNCYFPLNDNQTWHESERNCSGMSSHLVTINTEAEQNFVTQLLDKRFSYFLGLADENVEGQWQWVDKTPFNPHTVFWEKGESNDFMEEDCVVLVHVHEKWVWNDFPCHFEVRRICKLPGITFNWKPSK
# Key:
# Test in all cases: glycan array binding signal (z-score within array); higher = stronger binding
# Details in all cases: glycan notation: IUPAC condensed, linker removed
# [1] = target: Fuc(a1-2)[Gal(a1-3)]Gal(b1-4)Glc
# Outline: (§1)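 The Consortium for Functional Glycomics database supplied 3228 glycan arrays, of which those lacking an available protein sequence were dropped. The binding signal, a within-array Z-score, was averaged across arrays of the same protein sequence and across linkers. Negative scores can be read as non-binding.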
# [2] = target: Fuc(a1-2)[Gal(a1-3)]Gal(b1-4)[Fuc(a1-3)]GlcNAc
# Outline: as §1
# [3] = target: Fuc(a1-2)[GalNAc(a1-3)]Gal
# Outline: as §1
# [4] = target: Fuc(a1-2)[GalNAc(a1-3)]Gal(b1-3)GlcNAc
# Outline: as §1
# [5] = target: Fuc(a1-3)[Gal(b1-4)]GlcNAc(b1-2)Man(a1-6)[Gal(b1-4)GlcNAc(b1-2)Man(a1-3)]Man(b1-4)GlcNAc(b1-4)GlcNAc
# Outline: as §1
# [6] = target: Fuc(a1-3)[Gal(b1-4)]GlcNAc(b1-3)Gal(b1-3)[Fuc(a1-4)]GlcNAc
# Outline: as §1
# [7] = target: Fuc(a1-3)[Gal(b1-4)]GlcNAc6S
# Outline: as §1
# Fuc(b1-3)GlcNAc = target: Fuc(b1-3)GlcNAc
# Outline: as §1
# Gal(a1-3)Gal(b1-3)GlcNAc = target: Gal(a1-3)Gal(b1-3)GlcNAc
# Outline: as §1
# Gal(a1-3)Gal(b1-4)GlcNAc = target: Gal(a1-3)Gal(b1-4)GlcNAc
# Outline: as §1
# Gal(b1-2)Gal = target: Gal(b1-2)Gal
# Outline: as §1
# Gal(b1-3)Gal = target: Gal(b1-3)Gal
# Outline: as §1
# Gal(b1-3)GlcNAc = target: Gal(b1-3)GlcNAc
# Outline: as §1
# [8] = target: Gal(b1-3)GlcNAc(b1-2)Man(a1-3)[Gal(b1-3)GlcNAc(b1-2)Man(a1-6)]Man(b1-4)GlcNAc(b1-4)GlcNAc
# Outline: as §1
# [9] = target: Gal(b1-4)GlcNAc(b1-3)Gal(b1-4)Glc
# Outline: as §1
# [10] = target: Gal3S(b1-3)[Fuc(a1-4)]GlcNAc
# Outline: as §1
# Gal6S(b1-4)Glc = target: Gal6S(b1-4)Glc
# Outline: as §1
# GalNAc(a1-3)GalNAc = target: GalNAc(a1-3)GalNAc
# Outline: as §1
# GlcNAc(b1-3)GalNAc = target: GlcNAc(b1-3)GalNAc
# Outline: as §1
# [11] = target: GlcNAc(b1-3)[GlcNAc(b1-6)]Gal(b1-4)GlcNAc
# Outline: as §1
# [12] = target: GlcNAc(b1-6)Gal(b1-4)GlcNAc
# Outline: as §1
# [13] = target: Neu5Ac(a2-3)Gal(b1-3)GalNAc(b1-3)Gal(b1-4)GlcNAc
# Outline: as §1
# [14] = target: Neu5Ac(a2-3)Gal(b1-3)GlcNAc
# Outline: as §1
# [15] = target: Neu5Ac(a2-3)Gal(b1-3)GlcNAc(b1-3)Gal(b1-3)GlcNAc
# Outline: as §1
# [16] = target: Neu5Ac(a2-3)Gal(b1-3)[Fuc(a1-4)]GlcNAc(b1-3)Gal(b1-4)[Fuc(a1-3)]GlcNAc
# Outline: as §1
# [17] = target: Neu5Ac(a2-3)Gal(b1-3)[Neu5Ac(a2-3)Gal(b1-4)]GlcNAc
# Outline: as §1
# [18] = target: Neu5Ac(a2-3)Gal(b1-3)[Neu5Ac(a2-6)]GalNAc
# Outline: as §1
# [19] = target: Neu5Ac(a2-3)Gal(b1-4)GlcNAc6S
# Outline: as §1
# [20] = target: Neu5Ac(a2-3)Gal(b1-4)[Fuc(a1-3)]GlcNAc(b1-3)Gal
# Outline: as §1
# [21] = target: Neu5Ac(a2-3)Gal(b1-4)[Fuc(a1-3)]GlcNAc6S
# Outline: as §1
# [22] = target: Neu5Ac(a2-3)GalNAc(b1-4)GlcNAc
# Outline: as §1
# [23] = target: Neu5Ac(a2-6)Gal(b1-4)GlcNAc(b1-2)Man(a1-3)[GlcNAc(b1-2)Man(b1-4)GlcNAc(b1-2)Man(a1-6)]Man(b1-4)GlcNAc(b1-4)GlcNAc
# Outline: as §1
# [24] = target: Neu5Ac(a2-6)GalNAc(b1-4)GlcNAc
# Outline: as §1
# [25] = target: Neu5Gc(a2-3)Gal(b1-3)[Fuc(a1-4)]GlcNAc
# Outline: as §1
# [26] = target: Neu5Gc(b2-6)Gal(b1-4)GlcNAc
# Outline: as §1
binder,measurement,setting,value
B1,glycan array binding signal (z-score),[1],-0.321
same,glycan array binding signal (z-score),[2],0.241
same,glycan array binding signal (z-score),[3],-0.254
same,glycan array binding signal (z-score),[4],0.999
same,glycan array binding signal (z-score),[5],5.26
same,glycan array binding signal (z-score),[6],0.601
same,glycan array binding signal (z-score),[7],-0.78
same,glycan array binding signal (z-score),Fuc(b1-3)GlcNAc,-0.475
same,glycan array binding signal (z-score),Gal(a1-3)Gal(b1-3)GlcNAc,2.63
same,glycan array binding signal (z-score),Gal(a1-3)Gal(b1-4)GlcNAc,3.06
same,glycan array binding signal (z-score),Gal(b1-2)Gal,-0.362
same,glycan array binding signal (z-score),Gal(b1-3)Gal,-0.472
same,glycan array binding signal (z-score),Gal(b1-3)GlcNAc,0.168
same,glycan array binding signal (z-score),[8],-0.92
same,glycan array binding signal (z-score),[9],0.482
same,glycan array binding signal (z-score),[10],0.263
same,glycan array binding signal (z-score),Gal6S(b1-4)Glc,0.143
same,glycan array binding signal (z-score),GalNAc(a1-3)GalNAc,-0.708
same,glycan array binding signal (z-score),GlcNAc(b1-3)GalNAc,0.005
same,glycan array binding signal (z-score),[11],-0.357
same,glycan array binding signal (z-score),[12],-0.735
same,glycan array binding signal (z-score),[13],-0.471
same,glycan array binding signal (z-score),[14],0.527
same,glycan array binding signal (z-score),[15],0.595
same,glycan array binding signal (z-score),[16],-0.245
same,glycan array binding signal (z-score),[17],2.08
same,glycan array binding signal (z-score),[18],0.696
same,glycan array binding signal (z-score),[19],-0.011
same,glycan array binding signal (z-score),[20],-0.251
same,glycan array binding signal (z-score),[21],0.138
same,glycan array binding signal (z-score),[22],-1.14
same,glycan array binding signal (z-score),[23],2.17
same,glycan array binding signal (z-score),[24],-0.814
same,glycan array binding signal (z-score),[25],-0.827
same,glycan array binding signal (z-score),[26],0.767
